Reference: PubChem BioAssay (EPA / NIEHS)
Activity calls are given as the source filed them. How the source made its calls: active means hit-call score of the fitted dose curve at least 0.9, where 1 is the maximum; inactive means score below 0.9.

How the values were obtained:
Conditions in all cases: mRNA level, 48 h; actives raise or lower the signal
[1] = read-out: Fatty acid synthase (Homo sapiens) (UniProt P49327); assay: LTEA_HepaRG_FASN: Life Technologies and Expression Analysis (LTEA) Assay for Fatty Acid Synthase (FASN) using HepaRG (AID 2283448)
In short: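 Differentiated HepaRG cells in serum-free induction medium exposed 48 h in duplicate to eight half-log concentrations, top 100 uM, 0.5% DMSO. FASN mRNA by qRT-PCR normalised to ACTB, GAPDH, POLR2A; bidirectional fit versus DMSO.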

[2] = read-out: Cyclin D2 (CCND2), CCND2 (gene 894); assay: LTEA_HepaRG_CCND2: Life Technologies and Expression Analysis (LTEA) Assay for Cyclin D2 (CCND2) using HepaRG (AID 2283449);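 further: CCND2 transcript measured by TaqMan qRT-PCR and normalised to three housekeeping genes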
In short: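 Chemicals in 0.5% DMSO, eight half-log concentrations from 100 uM top, were applied in duplicate for 48 h to human HepaRG cells in serum-free induction medium. CCND2 mRNA by TaqMan qRT-PCR, normalised to ACTB/GAPDH/POLR2A; bidirectional fit versus DMSO.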

[3] = read-out: Cyclin Dependent Kinase Inhibitor 1A (CDKN1A), CDKN1A (gene 1026); assay: LTEA_HepaRG_CDKN1A: Life Technologies and Expression Analysis (LTEA) Assay for Cyclin Dependent Kinase Inhibitor 1A (CDKN1A) using HepaRG (AID 2283450)
In short: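 Gain or loss of CDKN1A transcript is scored by bidirectional fitting against 0.5% DMSO vehicle. Human HepaRG cultures receive chemicals for 48 h across an 8-point series peaking at 100 uM; expression comes from qRT-PCR.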

[4] = read-out: Cyclin D1 (CCND1), CCND1 (gene 595); assay: LTEA_HepaRG_CCND1: Life Technologies and Expression Analysis (LTEA) Assay for Cyclin D1 (CCND1) using HepaRG (AID 2283451)
In short: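 Expression change is measured by qRT-PCR in HepaRG cells after 48 h treatment across eight concentrations topping at 100 uM, with duplicate wells and DMSO (0.5%) serving as baseline for bidirectional fitting.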

[5] = read-out: catalase (CAT), CAT (gene 847); assay: LTEA_HepaRG_CAT: Life Technologies and Expression Analysis (LTEA) Assay for catalase (CAT) using HepaRG (AID 2283452);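 on AC50: TaqMan qRT-PCR signal normalized to ACTB GAPDH and POLR2A housekeeping genes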
In short: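 HepaRG cells in serum-free induction medium, 0.5% DMSO vehicle, exposed 48 h in duplicate over 8 half-log concentrations from 100 uM. CAT mRNA measured by qRT-PCR, normalized to ACTB, GAPDH, POLR2A; bidirectional fit versus DMSO.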

[6] = read-out: flavin-containing dimethylaniline monooxygenases 3 (FMO3), FMO3 (gene 2328); assay: LTEA_HepaRG_FMO3: Life Technologies and Expression Analysis (LTEA) Assay for flavin-containing dimethylaniline monooxygenases 3 (FMO3) using HepaRG (AID 2283453)
In short: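 Differentiated HepaRG cells in serum-free induction medium, exposed 48 h in duplicate to 8 half-log concentrations up to 100 uM in 0.5% DMSO. FMO3 mRNA by qRT-PCR, normalized to ACTB, GAPDH, POLR2A; bidirectional fit vs DMSO.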

[7] = read-out: Cytochrome P450 (CYP1A1), CYP1A1 (gene 1543); assay: LTEA_HepaRG_CYP1A1: Life Technologies and Expression Analysis (LTEA) Assay for Cytochrome P450 (CYP1A1) using HepaRG (AID 2283454)
In short: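 Using HepaRG cultures with 0.5% DMSO as vehicle, eight-concentration exposures (max 100 uM) lasted 48 h. Transcript levels were measured by TaqMan qRT-PCR and normalized to ACTB, GAPDH and POLR2A.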

[8] = read-out: CFLAR gene, CFLAR (gene 8837); assay: LTEA_HepaRG_CFLAR: Life Technologies and Expression Analysis (LTEA) Assay for CFLAR gene using HepaRG (AID 2283455)
In short: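 Differentiated HepaRG cells in serum-free induction medium were exposed 48 h in duplicate to eight half-log concentrations up to 100 uM in 0.5% DMSO; mRNA measured by TaqMan qRT-PCR, normalized to ACTB, GAPDH, POLR2A; bidirectional fitting versus DMSO.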

[9] = read-out: Forkhead box O1 (FOXO1), FOXO1 (gene 2308); assay: LTEA_HepaRG_FOXO1: Life Technologies and Expression Analysis (LTEA) Assay for Forkhead box O1 (FOXO1) using HepaRG (AID 2283456)
In short: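 Differentiated HepaRG cells, in serum-free induction medium with 0.5% DMSO, exposed 48 h in duplicate to 8-point half-log series from 100 uM. FOXO1 mRNA measured by TaqMan qRT-PCR, normalized to ACTB, GAPDH, POLR2A; bidirectional fit versus DMSO.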

[10] = read-out: growth arrest and DNA damage 45 (GADD45A), GADD45A (gene 1647); assay: LTEA_HepaRG_GADD45A: Life Technologies and Expression Analysis (LTEA) Assay for growth arrest and DNA damage 45 (GADD45A) using HepaRG (AID 2283458)
In short: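 Differentiated HepaRG cells exposed 48 h in serum-free induction medium to 8 concentrations, top 100 uM in half-log steps, 0.5% DMSO. GADD45A mRNA quantified by qRT-PCR, normalized to ACTB, GAPDH and POLR2A; bidirectional fit versus DMSO.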

[11] = read-out: Forkhead box O3 (FOXO3), FOXO3 (gene 2309); assay: LTEA_HepaRG_FOXO3: Life Technologies and Expression Analysis (LTEA) Assay for Forkhead box O3 (FOXO3) using HepaRG (AID 2283459)
In short: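 Differentiated human HepaRG cells, 48 h post-plating, exposed in duplicate for 48 h in serum-free induction medium; 8-point half-log series from 100 uM in 0.5% DMSO. FOXO3 mRNA by TaqMan qRT-PCR, normalized to ACTB/GAPDH/POLR2A; bidirectional fit versus DMSO.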

[12] = read-out: ABC Transporter (ABCB1), ABCB1 (gene 5243); assay: LTEA_HepaRG_ABCB1: Life Technologies and Expression Analysis (LTEA) Assay for ABC Transporter (ABCB1) using HepaRG (AID 2283460)
In short: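 HepaRG cells exposed in duplicate for 48 h in serum-free induction medium to eight half-log concentrations up to 100 uM in 0.5% DMSO. ABCB1 mRNA quantified by qRT-PCR, normalised to ACTB, GAPDH and POLR2A; fitted bidirectionally versus DMSO.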

[13] = read-out: growth arrest and DNA damage 45 (GADD45B), GADD45B (gene 4616); assay: LTEA_HepaRG_GADD45B: Life Technologies and Expression Analysis (LTEA) Assay for growth arrest and DNA damage 45 (GADD45B) using HepaRG (AID 2283461)
In short: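 Human HepaRG monolayers receive chemicals for 48 h at eight half-log concentrations, highest 100 uM, in 0.5% DMSO. Expression is measured by TaqMan qRT-PCR and normalized to ACTB, GAPDH and POLR2A.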

[14] = read-out: ABC Transporter (ABCB11), ABCB11 (gene 8647); assay: LTEA_HepaRG_ABCB11: Life Technologies and Expression Analysis (LTEA) Assay for ABC Transporter (ABCB11) using HepaRG (AID 2283463)
In short: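 Differentiated human HepaRG cells in serum-free induction medium, dosed in duplicate for 48 h. Eight-point half-log series from 100 uM in 0.5% DMSO; ABCB11 mRNA by qRT-PCR, normalized to ACTB, GAPDH, POLR2A, fitted bidirectionally versus DMSO.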

[15] = read-out: ABC Transporter (ABCC2), ABCC2 (gene 1244); assay: LTEA_HepaRG_ABCC2: Life Technologies and Expression Analysis (LTEA) Assay for ABC Transporter (ABCC2) using HepaRG (AID 2283464)
In short: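 After plating and 48 h culture, HepaRG medium is replaced with serum-free induction medium and chemicals are added (8 concentrations, max 100 uM, 0.5% DMSO) for 48 h. Total RNA then undergoes qRT-PCR for ABCC2 with housekeeping normalization.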

[16] = read-out: Broad substrate specificity ATP-binding cassette transporter ABCG2 (Homo sapiens) (UniProt Q9UNQ0); assay: LTEA_HepaRG_ABCG2: Life Technologies and Expression Analysis (LTEA) Assay for ABC Transporter (ABCG2) using HepaRG (AID 2283465)
In short: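 Differentiated HepaRG cells were exposed for 48 h in serum-free induction medium to 8 half-log concentrations, top 100 uM, in 0.5% DMSO. ABCG2 mRNA was measured by qRT-PCR, normalized to ACTB, GAPDH and POLR2A, with bidirectional fitting versus DMSO.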

[17] = read-out: ATP-citrate lyase (ACLY), ACLY (gene 47); assay: LTEA_HepaRG_ACLY: Life Technologies and Expression Analysis (LTEA) Assay for ATP-citrate lyase (ACLY) using HepaRG (AID 2283466)
In short: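 Differentiated HepaRG cells exposed 48 h in serum-free induction medium to eight half-log concentrations up to 100 uM in 0.5% DMSO, duplicates. Transcript measured by Fluidigm TaqMan qRT-PCR, normalized to ACTB, GAPDH, POLR2A; bidirectional fit versus DMSO.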

[18] = read-out: Peroxisomal acyl-coenzyme A oxidase 1 (ACOX1) gene, ACOX1 (gene 51); assay: LTEA_HepaRG_ACOX1: Life Technologies and Expression Analysis (LTEA) Assay for Peroxisomal acyl-coenzyme A oxidase 1 (ACOX1) gene using HepaRG (AID 2283467)
In short: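 HepaRG cells, plated 48 h then switched to serum-free induction medium, were exposed in duplicate for 48 h to 8-point half-log concentrations up to 100 uM in 0.5% DMSO. ACOX1 mRNA was measured by qRT-PCR, normalized to ACTB/GAPDH/POLR2A, and fitted bidirectionally versus DMSO.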

[19] = read-out: ABC Transporter (ABCC3), ABCC3 (gene 8714); assay: LTEA_HepaRG_ABCC3: Life Technologies and Expression Analysis (LTEA) Assay for ABC Transporter (ABCC3) using HepaRG (AID 2283462)
In short: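 Transcriptional change of ABCC3 in HepaRG after 48 h treatment, determined by qRT-PCR normalized to endogenous controls. Concentrations spanned eight half-log steps to 100 uM in 0.5% DMSO.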

Sequence of Fatty acid synthase (Homo sapiens) (P49327 whole entry, looked up): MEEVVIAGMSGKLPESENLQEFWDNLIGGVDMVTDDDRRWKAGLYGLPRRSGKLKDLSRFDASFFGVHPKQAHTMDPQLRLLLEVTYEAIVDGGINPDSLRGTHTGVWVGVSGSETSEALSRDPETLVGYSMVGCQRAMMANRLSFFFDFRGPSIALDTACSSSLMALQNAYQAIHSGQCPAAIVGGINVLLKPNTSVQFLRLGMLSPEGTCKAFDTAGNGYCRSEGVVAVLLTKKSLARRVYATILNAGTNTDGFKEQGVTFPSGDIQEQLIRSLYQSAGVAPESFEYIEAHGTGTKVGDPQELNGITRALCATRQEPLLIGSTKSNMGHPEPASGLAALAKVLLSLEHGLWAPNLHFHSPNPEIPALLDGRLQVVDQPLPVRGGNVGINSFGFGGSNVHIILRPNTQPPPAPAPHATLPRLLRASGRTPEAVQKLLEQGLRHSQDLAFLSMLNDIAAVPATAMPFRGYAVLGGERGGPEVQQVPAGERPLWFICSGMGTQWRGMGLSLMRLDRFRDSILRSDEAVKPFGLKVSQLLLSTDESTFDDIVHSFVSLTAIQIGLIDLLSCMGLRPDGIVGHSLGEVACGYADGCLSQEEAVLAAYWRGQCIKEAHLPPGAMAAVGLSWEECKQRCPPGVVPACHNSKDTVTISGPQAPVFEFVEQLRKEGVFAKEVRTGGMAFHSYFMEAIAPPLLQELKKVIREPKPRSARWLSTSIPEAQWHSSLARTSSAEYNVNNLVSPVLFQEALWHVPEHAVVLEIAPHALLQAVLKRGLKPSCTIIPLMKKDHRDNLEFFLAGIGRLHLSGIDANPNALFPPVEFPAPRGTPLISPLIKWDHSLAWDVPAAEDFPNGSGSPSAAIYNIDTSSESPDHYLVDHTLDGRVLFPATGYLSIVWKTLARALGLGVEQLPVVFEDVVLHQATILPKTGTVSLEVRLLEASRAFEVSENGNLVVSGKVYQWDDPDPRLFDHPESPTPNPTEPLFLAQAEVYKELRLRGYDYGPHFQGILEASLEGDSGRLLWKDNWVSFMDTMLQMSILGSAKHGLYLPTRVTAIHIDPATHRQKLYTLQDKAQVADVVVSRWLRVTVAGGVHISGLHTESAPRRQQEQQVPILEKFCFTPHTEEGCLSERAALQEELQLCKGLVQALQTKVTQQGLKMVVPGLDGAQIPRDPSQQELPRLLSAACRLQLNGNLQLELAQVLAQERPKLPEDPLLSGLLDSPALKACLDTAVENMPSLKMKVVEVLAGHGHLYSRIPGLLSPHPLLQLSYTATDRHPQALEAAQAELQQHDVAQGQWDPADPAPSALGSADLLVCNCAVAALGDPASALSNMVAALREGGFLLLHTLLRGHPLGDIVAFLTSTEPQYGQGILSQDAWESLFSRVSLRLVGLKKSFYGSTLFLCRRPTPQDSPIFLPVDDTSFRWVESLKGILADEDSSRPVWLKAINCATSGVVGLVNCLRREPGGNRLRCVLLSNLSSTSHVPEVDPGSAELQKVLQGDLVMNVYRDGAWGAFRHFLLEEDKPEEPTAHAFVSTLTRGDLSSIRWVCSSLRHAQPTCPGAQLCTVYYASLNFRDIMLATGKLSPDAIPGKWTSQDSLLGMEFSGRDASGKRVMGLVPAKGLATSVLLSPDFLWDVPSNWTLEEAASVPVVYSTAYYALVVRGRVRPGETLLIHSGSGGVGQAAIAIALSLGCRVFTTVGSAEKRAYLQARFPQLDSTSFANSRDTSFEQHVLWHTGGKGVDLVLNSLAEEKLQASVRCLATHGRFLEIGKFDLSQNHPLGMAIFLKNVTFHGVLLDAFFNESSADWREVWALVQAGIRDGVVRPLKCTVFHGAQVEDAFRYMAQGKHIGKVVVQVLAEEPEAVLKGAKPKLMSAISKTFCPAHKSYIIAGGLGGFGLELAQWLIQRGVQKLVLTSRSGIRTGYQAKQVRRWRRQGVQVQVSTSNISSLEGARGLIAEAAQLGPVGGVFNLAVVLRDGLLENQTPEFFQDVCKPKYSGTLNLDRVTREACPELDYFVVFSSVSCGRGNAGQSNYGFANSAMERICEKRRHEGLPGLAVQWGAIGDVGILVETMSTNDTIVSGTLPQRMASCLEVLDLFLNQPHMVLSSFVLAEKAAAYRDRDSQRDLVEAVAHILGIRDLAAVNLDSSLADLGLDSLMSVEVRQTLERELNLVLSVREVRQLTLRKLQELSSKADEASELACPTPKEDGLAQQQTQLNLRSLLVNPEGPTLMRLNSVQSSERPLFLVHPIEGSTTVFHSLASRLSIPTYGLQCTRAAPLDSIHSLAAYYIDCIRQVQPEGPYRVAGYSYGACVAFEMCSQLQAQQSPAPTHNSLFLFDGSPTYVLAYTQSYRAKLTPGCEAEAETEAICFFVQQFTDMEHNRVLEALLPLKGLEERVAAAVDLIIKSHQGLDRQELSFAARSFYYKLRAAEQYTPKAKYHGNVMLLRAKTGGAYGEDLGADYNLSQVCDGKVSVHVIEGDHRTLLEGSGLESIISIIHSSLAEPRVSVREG
Sequence of Broad substrate specificity ATP-binding cassette transporter ABCG2 (Homo sapiens) (Q9UNQ0 whole entry, looked up): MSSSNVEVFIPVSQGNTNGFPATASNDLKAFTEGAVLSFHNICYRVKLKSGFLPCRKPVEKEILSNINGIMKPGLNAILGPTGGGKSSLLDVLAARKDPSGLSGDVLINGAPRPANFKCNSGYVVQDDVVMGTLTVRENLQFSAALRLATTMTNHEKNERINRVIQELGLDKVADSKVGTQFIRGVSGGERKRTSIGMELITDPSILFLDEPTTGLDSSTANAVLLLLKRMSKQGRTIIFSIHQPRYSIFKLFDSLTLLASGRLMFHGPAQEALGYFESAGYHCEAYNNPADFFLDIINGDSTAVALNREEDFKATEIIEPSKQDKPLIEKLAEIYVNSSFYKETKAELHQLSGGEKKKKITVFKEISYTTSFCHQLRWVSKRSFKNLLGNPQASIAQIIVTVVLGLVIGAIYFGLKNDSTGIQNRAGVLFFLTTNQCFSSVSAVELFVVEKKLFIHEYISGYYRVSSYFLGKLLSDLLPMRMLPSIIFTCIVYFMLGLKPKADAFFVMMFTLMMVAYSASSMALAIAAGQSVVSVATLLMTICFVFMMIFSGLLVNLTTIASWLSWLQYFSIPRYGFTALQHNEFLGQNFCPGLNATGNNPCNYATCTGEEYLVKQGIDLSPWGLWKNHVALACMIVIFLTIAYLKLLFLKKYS

CCCCCCCCCCCCCCO
outcome [1]: inactive
outcome [2]: inactive
outcome [3]: inactive
outcome [4]: inactive
outcome [5]: inactive
outcome [6]: inactive
AC50 [7]: 50 µM (active)
outcome [8]: inactive
outcome [9]: inactive
outcome [10]: inactive
outcome [11]: inactive
outcome [12]: inactive
outcome [13]: inactive
outcome [14]: inactive
outcome [15]: inactive
outcome [16]: inactive
outcome [17]: inactive
outcome [18]: inactive

O=C(NO)C1(NS(=O)(=O)c2ccc(Oc3ccc(F)cc3)cc2)CCOCC1
AC50 [1]: 50 µM (active)
outcome [2]: inactive
AC50 [3]: 85.1 µM (active)
outcome [4]: inactive
AC50 [5]: 85.5 µM (active)
AC50 [6]: 76.5 µM (active)
outcome [7]: inactive
outcome [8]: inactive
outcome [9]: inactive
outcome [10]: inactive
outcome [11]: inactive
outcome [12]: inactive
outcome [13]: inactive
AC50 [14]: 82.8 µM (active)
outcome [15]: inactive
outcome [16]: inactive
outcome [18]: inactive

NC(=O)NN=Cc1ccc([N+](=O)[O-])o1
AC50 [1]: 50 µM (active)
AC50 [2]: 0.0722 µM (active)
outcome [3]: inactive
outcome [4]: inactive
outcome [5]: inactive
outcome [6]: inactive
AC50 [7]: 50 µM (active)
outcome [8]: inactive
outcome [9]: inactive
outcome [10]: inactive
outcome [11]: inactive
outcome [12]: inactive
outcome [13]: inactive
outcome [19]: inactive
outcome [14]: inactive
AC50 [15]: 50 µM (active)
outcome [16]: inactive
outcome [17]: inactive
outcome [18]: inactive

COS(C)(=O)=O
outcome [1]: inactive
outcome [2]: inactive
outcome [3]: inactive
outcome [4]: inactive
outcome [5]: inactive
outcome [6]: inactive
outcome [7]: inactive
outcome [8]: inactive
outcome [9]: inactive
outcome [10]: inactive
outcome [11]: inactive
outcome [12]: inactive
outcome [13]: inactive
outcome [14]: inactive
outcome [15]: inactive
outcome [16]: inactive
outcome [17]: inactive
outcome [18]: inactive

O=C1CN(N=Cc2ccc([N+](=O)[O-])o2)C(=O)N1
outcome [1]: inactive
outcome [2]: inactive
AC50 [3]: 81.5 µM (active)
outcome [4]: inactive
outcome [5]: inactive
AC50 [6]: 73 µM (active)
outcome [7]: inactive
outcome [8]: inactive
outcome [9]: inactive
AC50 [10]: 80.7 µM (active)
outcome [11]: inactive
outcome [12]: inactive
outcome [13]: inactive
AC50 [14]: 27.7 µM (active)
outcome [15]: inactive
AC50 [16]: 50 µM (active)
outcome [17]: inactive
outcome [18]: inactive

Cc1nccn1-c1ccc(Sc2cccc(C3(C(N)=O)CCOCC3)c2)cc1
AC50 [1]: 9.48 µM (active)
outcome [2]: inactive
AC50 [3]: 12.3 µM (active)
outcome [4]: inactive
AC50 [5]: 8.97 µM (active)
AC50 [6]: 9.6 µM (active)
outcome [7]: inactive
AC50 [8]: 28.3 µM (active)
AC50 [9]: 9.73 µM (active)
AC50 [10]: 10.9 µM (active)
outcome [11]: inactive
AC50 [12]: 21 µM (active)
AC50 [13]: 27.3 µM (active)
AC50 [19]: 3.65 µM (active)
AC50 [14]: 9.74 µM (active)
AC50 [15]: 19.9 µM (active)
AC50 [16]: 31.2 µM (active)
outcome [17]: inactive
AC50 [18]: 12.2 µM (active)

C[C@]12C=CC(=O)C=C1CC[C@H]1[C@@H]3C[C@@H](O)[C@](O)(C(=O)CO)[C@@]3(C)C[C@H](O)[C@@]12F
outcome [1]: inactive
outcome [2]: inactive
outcome [3]: inactive
outcome [4]: inactive
outcome [5]: inactive
outcome [6]: inactive
AC50 [7]: 50 µM (active)
outcome [8]: inactive
outcome [9]: inactive
outcome [10]: inactive
outcome [11]: inactive
outcome [12]: inactive
outcome [13]: inactive
outcome [19]: inactive
outcome [14]: inactive
outcome [15]: inactive
outcome [16]: inactive
outcome [17]: inactive
outcome [18]: inactive
